# Test results published in ChEMBL document CHEMBL4513216, “Probing the Open Global Health Chemical Diversity Library for Multistage-Active Starting Points for Next-Generation Antimalarials” (ACS Infect Dis, 2020).
# Hit rate of the full screen: of about 69,000 compounds, about 8,600 (12%) showed an effect of 50% or more. The entries come from a sample that favours strong results as a whole.
# Test system: Plasmodium berghei
# Assay: Screen against P. berghei liver stage (PbLuc), transformed with Luciferase, at 10uM
# Assay type: functional, HepG2
# Conditions: tested at 10 uM
row,SMILES,INHIBITION [%]
1,Cc1cc(C2CCCN2Cc2nc3ccccc3o2)on1 (centres undefined),-12.2
2,Cn1cc(C2CCCN2Cc2csc(C(C)(C)C)n2)cn1 (centres undefined),55.9
3,Cc1oc(-c2ccco2)nc1CN1CCCC(Cn2cncn2)C1 (centres undefined),-97.8
4,Cc1cc(NCCN2CCNC2=O)nc2cc3c(cc12)CCC3,59.5
5,Cc1ccccc1S(=O)(=O)N[C@@H]1CC[C@@H](N2CCNC(=O)C2)[C@@H]1O,6.65
6,O=C(NC[C@H]1OC[C@@H]2CN(Cc3ccco3)CC[C@@H]21)c1cccnc1,8.03
7,O=C(CCc1ccccc1Cl)NS(=O)(=O)c1ccc2c(c1)OCCO2,-19.265
8,c1ccc(Cc2nnc(CN3CCCC3Cn3cccn3)o2)cc1 (centres undefined),24
9,CCCn1nc(C)c(CNS(=O)(=O)NCc2ccccc2)c1C,-8.66
10,O=C(c1c[nH]nn1)N1CCN(C(c2ccccc2)C(F)(F)F)CC1 (centres undefined),-10.9
11,CCCC(O)CN1CCC(=O)N(CCOC)Cc2ccccc21 (centres undefined),6.34
12,Cn1cc(C2CC(=O)NC23CCN(CC2CC2)CC3)cn1 (centres undefined),48.7
13,CC(CCCC(C)(C)O)Nc1ccc(-c2nccn2C)nn1 (centres undefined),60.4
14,COc1ncccc1CN1CCc2[nH]nc(C(=O)N3CCCC3C)c2C1 (centres undefined),-12.2
15,CCN1CC2(CCN(C(=O)C(C)Oc3ccc(F)cc3F)CC2)OC1=O (centres undefined),52.5
16,Cc1ncccc1Oc1nccnc1C1CCN(S(C)(=O)=O)CC1,32.3
17,COc1ccc(S(=O)(=O)C(F)(F)F)cc1NC(=O)CSCC#N,48.3
18,Cc1nc(C)c(CC(=O)Nc2nnc(C(C)C)s2)c(=O)[nH]1,25.75
19,CC(C)n1ncc2c1NC(=O)CC2c1ccccc1Cl (centres undefined),9.32
20,CN(CC1COc2ccccc2O1)C(=O)CCn1cncn1 (centres undefined),44.05
21,COCCC(=O)N1CCC2(COCc3cnc(-c4ccccc4)nc32)C1 (centres undefined),16.5
22,c1ccc(OC2C[C@@H]3CN(Cc4cnccn4)C[C@@H]3C2)cc1 (some centres undefined),-15.3
23,Cc1noc(C(C)C)c1C(=O)NCCC(=O)N1CCCCC1,-18
24,COc1ccc(C2CCCN2C(=O)NCCn2ccnc2)cc1 (centres undefined),21.425
25,CN1CCN(c2ncnc3c2CCN(S(=O)(=O)C2CC2)CC3)CC1,29.4
26,COCCn1c2c(ccc1=O)CC(NCc1cccnc1OC)CC2 (centres undefined),41.2
27,CN(C)c1cccc(CNC(=O)Nc2ccc3[nH]nnc3c2)n1,-4.13

row,SMILES,INHIBITION [%]
1,Cc1[nH]c2ccc(CNc3cc(C#N)ccn3)cc2c1C,16.9
2,O=C(CCC(=O)N1CCC(Oc2ncccc2Br)CC1)c1ccccc1,45
3,Cc1noc(C)c1CN1CCCC1c1nnc2ccccn12 (centres undefined),17.5
4,O=C(NCCn1ccnc1)N1CCCN(Cc2cccs2)CC1,-39.7
5,Cc1cc(C)cc(CN2C[C@H]3COC[C@H](N4CCN(C)CC4)[C@H]3C2)c1,47.4
6,Cc1ncncc1C(=O)N1C[C@@H]2CC[C@H]1CN(C(=O)c1ccncc1)C2,-19.2
7,NCCn1nc(C2CCN(Cc3ccccc3)C2)c2nccnc21 (centres undefined),60.5
8,Cc1cncc(Oc2ccc(CN)cc2)n1,60.5
9,CC(=O)NCC1CCC2(CCN(c3ncnc4oc(C)nc34)CC2)O1 (centres undefined),34.9
10,Cc1ccc(CN(Cc2ccccn2)C(=O)CCC2CCCN(C)C2)s1 (centres undefined),49
11,O=c1cccnn1CC1CN(Cc2ccsc2)Cc2nccn2C1 (centres undefined),40.4
12,CCOCCN1CCN(C=C2NN=C(c3occc3C)O2)CC1,70.3
13,CN(C)C(=O)COc1ccccc1CN1CCOC2(CCCC2)C1,7.58
14,CCn1ncnc1C(C)Nc1cc(C2CCNCC2)nc(C)n1 (centres undefined),-63.5
15,CC1CCCN1Cc1ccccc1-c1nc(C(C)(C)C)cc(=O)[nH]1 (centres undefined),9
16,CCN1CC(CN(C)Cc2nc(-c3cccc(Cl)c3)oc2C)CC1=O (centres undefined),29.8
17,CC(c1nc(C2CC2)no1)N1CCN(Cc2ccc(C#N)cc2)CC1 (centres undefined),57
18,CC(c1ccc(Cl)cc1)N1CCN(CCCS(C)(=O)=O)CC1 (centres undefined),-5.1
19,CCc1nc(Cn2c(=O)n(CC)c3ccccc32)no1,57.3
20,CC(C)C(=O)N1CCCC([C@@H]2C[C@H](C(F)F)n3ncnc3N2)C1 (some centres undefined),5.295
21,O=C(NC1CC1)N1CCC2(CC1)C(=O)NCCN2Cc1ccccc1,30.9
22,CCn1nc(C)c2nc(C(C)C)nc(NCCc3ccc(O)cc3)c21,68.1
23,COc1cc(F)cc(NC(=O)NCc2cccc(N(C)C)n2)c1,55.3
24,Cc1ccc2c(c1)CCCN2C(=O)c1cncc(Br)c1,6.88
25,Cn1cnnc1S(=O)(=O)Cc1cc(Cl)c2c(c1)OCCO2,63.8
26,CCC1CN(C(=O)c2ncccc2O)CCC(=O)N1Cc1ccccc1 (centres undefined),7.43
27,CC(C)NC1CCc2c(ccc(=O)n2CCN2CCCC2=O)C1 (centres undefined),-20.1

row,SMILES,INHIBITION [%]
1,Cc1[nH]c2ccc(C(=O)N3C[C@@H](O)[C@H](N4CCOCC4)C3)cc2c1C,-29.8
2,CC(Cn1ccnc1)NCc1cc(Br)c2c(c1)OCO2 (centres undefined),-7.72
3,COc1ccc(S(=O)(=O)NCC(O)c2sccc2C)cc1C (centres undefined),6.34
4,Cc1cc(CN2CCN(C(=O)NC(C)c3cccs3)CC2)on1 (centres undefined),38.9
5,CN1CCN(c2ccnc3c(F)cc(Br)cc23)CC1,62.8
6,NC(=O)COc1ccc(CNCc2c(F)cccc2F)cc1,31.1
7,CS(=O)(=O)Cc1nc(CN2CCOc3ccccc3C2)cs1,7.31
8,CSc1ncccc1C(=O)NCCC(O)c1cccs1 (centres undefined),26
9,CCC(CN1CCCC1)NC(=O)Cc1c(C)[nH]c2cc(C)cc(C)c12 (centres undefined),6.32
10,O=C(c1cnccn1)N1C[C@H]2CC[C@@H](C1)N(C(=O)Cc1ccsc1)C2,28.5
11,Cc1cnn(CC2CCCN2C(=O)CCc2c(C)noc2C)c1 (centres undefined),17.3
12,O=C(CCn1ncc2c(Cl)cccc21)NCCCO,49.9
13,COC[C@@]12CCC[C@@H]1CN(C(=O)Cc1ccccn1)C2,39.4
14,CNC(=O)C1CCCN(c2nc3c(-c4ccccc4)csc3c(=O)[nH]2)C1 (centres undefined),11.6
15,Cc1cnn(CC2CCCCN2C(=O)c2cnc3n[nH]c(C)c3c2)c1 (centres undefined),-14
16,CC(C)NC(=O)c1cc2c([nH]c1=O)CC(c1cccs1)CC2=O (centres undefined),62.3
17,CNc1snc(C)c1C(=O)N1CCCC(n2nc(C)nc2C)C1 (centres undefined),19.4
18,Cc1nc2c(c(N3CCCC(OCc4ccccn4)C3)n1)CCNCC2 (centres undefined),73
19,Cc1cnn(CCNCC(O)COc2c(C)ccc(C)c2C)c1 (centres undefined),52.7
20,CCc1noc(C(C)N2CCN(C)CC2)n1 (centres undefined),-5.25
21,CC(=O)Nc1ccc(CNc2cccc(OCCF)c2)cc1,25.2
22,CCc1nc(CN(C)Cc2nnc(-c3cccs3)o2)cs1,7.81
23,Cc1cc(C)n(C2CCN(Cc3c(-c4cc(C)on4)nn(C)c3Cl)C2)n1 (centres undefined),28.5
24,O=c1cc(CNCc2ccc3c(c2)OCO3)nc2ccccn12,14.3
25,COCCNC(=O)c1nc(NS(=O)(=O)c2ccccc2)sc1C,17.7
